The text below walks through data of PubChem BioAssay AID619 (University of Pittsburgh Molecular Library Screening Center, 2007).

The campaign covered roughly 97,000 compounds. About 520 (0.54%) were called active. The full list was thinned out, with actives kept by preference. A number with no mark means an inactive call.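 Rule for the calls: active = inhibition of 50% or more in the single-concentration screen; inactive = inhibition below 50%.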

Broadly, the inhibition is the drop in the measured response relative to a control, in per cent.

The target of this experiment is Serine/threonine-protein kinase PLK1 (Homo sapiens) (UniProt P53350). Briefly: Plk1 peptide phosphorylation blockers – biochemical, TR-FRET, primary screen (AID 619).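 Note: 0% = DMSO max control and 100% = H-89 dihydrochloride min control.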 The settings on record: recombinant PLK1 kinase, at 10 µM, stronger effect = higher value. (In general: Time-resolved FRET reads energy transfer from a long-lived donor to a nearby acceptor.)
Chain of Serine/threonine-protein kinase PLK1 (Homo sapiens) (P53350 whole entry, looked up): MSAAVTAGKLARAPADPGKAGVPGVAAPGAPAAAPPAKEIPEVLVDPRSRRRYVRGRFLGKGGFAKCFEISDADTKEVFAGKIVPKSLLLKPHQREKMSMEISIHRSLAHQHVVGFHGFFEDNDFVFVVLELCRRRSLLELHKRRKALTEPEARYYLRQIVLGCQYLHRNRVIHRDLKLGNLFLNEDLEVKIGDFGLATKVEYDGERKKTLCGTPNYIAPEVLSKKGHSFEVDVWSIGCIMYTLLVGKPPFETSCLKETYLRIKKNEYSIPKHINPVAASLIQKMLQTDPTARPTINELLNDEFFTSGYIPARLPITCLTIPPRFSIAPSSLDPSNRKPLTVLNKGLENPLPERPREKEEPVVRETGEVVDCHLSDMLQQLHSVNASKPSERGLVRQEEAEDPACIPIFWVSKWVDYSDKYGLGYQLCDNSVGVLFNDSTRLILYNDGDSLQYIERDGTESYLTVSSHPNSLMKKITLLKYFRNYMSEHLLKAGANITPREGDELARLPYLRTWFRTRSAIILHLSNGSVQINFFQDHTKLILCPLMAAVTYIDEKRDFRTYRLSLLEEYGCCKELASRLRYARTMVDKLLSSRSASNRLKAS
Turning to `O=C1c2ccccc2C(Nc2ccc3c(c2)OCCO3)N1Cc1ccco1` (stereo not drawn), the inhibition is -13.3%.

For the molecule `O=C(NCc1ccccn1)c1cc(-c2ccccc2Cl)on1`, the inhibition was -11.3%.

Take `COc1ccc(NCc2nnc(SCc3ccccc3)n2-c2ccc(OC)cc2)cc1`: the inhibition is -14.5%.

Turning to `Cc1nc2cc(NC(=O)CSc3nc4c(C)cccc4cc3C#N)ccc2s1`, the inhibition is -34.1%.

On to `O=C(Cn1cncn1)N/N=C/c1c2ccccc2cc2ccccc12`, for which the inhibition is -1.05%.

With `COc1ccc(-n2c(SCC(=O)NCc3ccco3)nnc2-c2c[nH]c3ccccc23)cc1`, the inhibition was -3.5%.

As for `COc1nc(-c2ccc(Cl)cc2)ccc1-c1noc(-c2cccs2)n1`, the inhibition is -90.7%.

Consider `CC(=O)c1cn(CCCCCCCCCCn2cc(C(C)=O)c(=O)[nH]c2=O)c(=O)[nH]c1=O`, for which the inhibition is -6.55%.

In the case of `CN(C(=O)CSc1nnc(N)s1)c1c(N)n(Cc2ccccc2)c(=O)[nH]c1=O`, the inhibition was -0.95%.

For `Cc1cc(C)c(OCC(=O)N/N=C/c2ccco2)c(C)c1`, the inhibition is 6.14%.

Consider `O=C(Nc1nnc(SCc2c(Cl)cccc2Cl)s1)C1CCCO1` (stereo not drawn), for which the inhibition was 2.16%.

On to `CCOC(=O)Cc1csc(NC(NC(=O)OCC)(C(F)(F)F)C(F)(F)F)n1`, for which the inhibition is -10.9%.

For the molecule `Cc1ccc(S(=O)(=O)c2c(COC(=O)c3cccc(Cl)c3)c(-c3ccccc3)nn2C)cc1`, the inhibition is 3.59%.

Consider `CCCc1nnc(NC(=O)CN2C(=O)c3ccccc3S2(=O)=O)s1`, for which the inhibition is -11%.

Take `COc1ccc(Nc2nc(Cl)nc(NCc3ccco3)n2)cc1`: the inhibition is -10.4%.

Regarding `CC(=O)c1cnn(-c2cc(Oc3ccc(F)cc3)ncn2)c1C`, the inhibition is -5.47%.

Regarding `CCOC(=O)C1=C(C)NC2=C(C(=O)CC(C)(C)C2)C1c1ccsc1` (stereo not drawn), the inhibition is -9.3%.

For `N#CC1=C(N)N(c2ccccc2)C2=C(C(=O)CCC2)C1c1ccccc1` (stereo not drawn), the inhibition was -9.12%.

Consider `COc1ccc(C(=O)c2c(C)oc3cc([N+](=O)[O-])c(O)c([N+](=O)[O-])c23)cc1`, for which the inhibition was -2.19%.

With `COc1cc(OC)cc(-c2cc3nc(C4CCN(C(=O)OC(C)(C)C)CC4)cc(=O)n3[nH]2)c1`, the inhibition was -8.81%.

As to `COc1ccc(C2=Nc3cc(C)ccc3OC2)cc1`, the inhibition is -6.91%.

In the case of `C=CCNC(=S)N/N=C/c1ccc(OCc2ccccc2)cc1`, the inhibition was 7.95%.

Turning to `CNC(=O)CN1C(=O)c2ccccc2S1(=O)=O`, the inhibition was 58.4% (active).

With `Cc1ccc(Nc2nc(C)cc(C)c2C(N)=O)cc1`, the inhibition is -8.3%.

In the case of `CC(=O)C1=C(C)NC(=O)NC1c1cc(Br)ccc1OCC#N` (stereo not drawn), the inhibition was -9.62%.

As for `CCOC(=O)N1CCN(S(=O)(=O)c2ccc(C(=O)Nc3ccc(F)cc3F)cc2)CC1`, the inhibition was -7.78%.

Consider `COc1ccccc1CNC(=O)c1ccc(SC)cc1OC`, for which the inhibition was -11.5%.

Regarding `COc1ccc(-c2nnc(SCC(=O)NC3CCCCC3)o2)cc1OC`, the inhibition is -12.8%.

For `CCCC(=O)n1nc(-c2ccccc2)nc1N`, the inhibition is -4.99%.

Consider `CCN1CCN(C(=O)c2cc3cc4ccc(OC)cc4nc3s2)CC1`, for which the inhibition is -4.82%.

Consider `O=C(CSc1ncnc2c1cnn2CCc1ccccc1)Nc1ccc(F)cc1`, for which the inhibition is -7.32%.

`O=c1[nH]c(CCl)nc2cc(-c3ccc(Cl)cc3)sc12`: the inhibition is -15.1%.

In the case of `CS(=O)(=O)n1nc(-c2ccccc2)nc1NCc1ccco1`, the inhibition is -17.7%.

For `CC(=O)Nc1ccc(NC(=O)c2sc3nc4c(c(-c5ccc(C)cc5)c3c2N)CCC4)cc1`, the inhibition was -27.3%.

With `Cc1ccc(C(=O)NCCNS(=O)(=O)c2ccccc2)cc1`, the inhibition was -5.51%.

Turning to `O=C(NCCCCCCCCCNC(=O)C(F)(F)F)C(F)(F)F`, the inhibition was -9%.

As to `Cc1onc(-c2ccccc2)c1C(=O)N1CCOCC1`, the inhibition was -6.08%.

Turning to `Cc1ccc(NC(=S)Nc2ncccc2C)c(C)c1`, the inhibition was -6.19%.

Regarding `CCC(C)Sc1nc(C)nc2c1c(=O)n(C)c(=O)n2C` (stereo not drawn), the inhibition is 52.6% (active).

As to `O=C(O)CCC(=O)NCc1ccc(C(=O)O)cc1`, the inhibition was -9.7%.

Turning to `Cn1nc(-c2ccccc2)c(CSc2cccc(Cl)c2)c1Cl`, the inhibition was -5.77%.

On to `O=C(/C=C/Nc1ccccc1OC(F)(F)F)C(F)(F)F`, for which the inhibition is -3.23%.

With `C=CCNc1nc(N)c(C(=C(C#N)C#N)c2ccccc2)s1`, the inhibition was -9.14%.

On to `CCOC(=O)c1ccc2c(c1)nc(SCC(=O)NC(C)C)n2CC`, for which the inhibition is -12.9%.

As to `Cc1ccc(N2C(=O)C(Cc3ccccc3)NC2=S)cc1` (stereo not drawn), the inhibition is -4.76%.

For `COc1ccc(-c2nc(CS(=O)CC(=O)NCc3ccccn3)c(C)o2)cc1` (stereo not drawn), the inhibition was -9.42%.

With `Cc1cc(C)c2nc(NC(=O)C3CCCO3)sc2c1` (stereo not drawn), the inhibition is -2.38%.

With `Cc1ccccc1-n1c(C)cc(/C=N/NC(=O)c2ccc(CN3CCOCC3)cc2)c1C`, the inhibition was -16%.

For `COC(=O)CNS(=O)(=O)c1ccc(OC)cc1`, the inhibition is -2.7%.

As to `CC(C)(C)N1CC(c2nc3ccccc3n2Cc2ccc(F)cc2)CC1=O` (stereo not drawn), the inhibition was -8.27%.

`CCOC(=O)N1CCN(Cc2nc(N)nc(Nc3ccc(C)cc3)n2)CC1`: the inhibition was -13.1%.

`COC(=O)C1C(=O)NCC1c1ccc(C)cc1` (stereo not drawn): the inhibition was -7.84%.

As to `COc1ccc(C2Nc3ccccc3C(=O)N2Cc2ccccc2)cc1Cn1nnc2ccccc21` (stereo not drawn), the inhibition is -11.2%.

As for `Cn1c(=O)c2c(SCC(=O)N3CCOCC3)nc(C3CC3)nc2n(C)c1=O`, the inhibition is 36.6%.

For the molecule `COc1ccc(-c2cc(C3CCN(c4ncccc4[N+](=O)[O-])CC3)[nH]n2)cc1`, the inhibition was -0.7%.

For the molecule `COc1ccc2ccccc2c1CNCc1ccccn1`, the inhibition was -6.16%.

For `CCc1c(C)nc2cc(C)[nH]n2c1=O`, the inhibition was -1.93%.

For the molecule `O=C(CCS(=O)(=O)c1ccccc1)Nc1nc2c(s1)CCCC2`, the inhibition is 68.7% (active).

As to `Cc1cc(C)c2c3c(sc2n1)C(c1ccccc1)C(C#N)=C(N)O3` (stereo not drawn), the inhibition was -9.36%.

Take `CCn1c(SCC(=O)Nc2ccc(OC)c(OC)c2)nnc1-c1c[nH]c2ccccc12`: the inhibition is -21.5%.

Regarding `O=C(NCCCN1CCOCC1)c1cc2c(s1)CCC2`, the inhibition was 12.4%.

Regarding `Cc1cccc(N2C(=O)C3C(c4ccccc4)OC4(C(=O)c5ccccc5C4=O)C3C2=O)c1` (stereo not drawn), the inhibition was -6.04%.

On to `C=CCn1c(SCc2c(C(=O)OC)sc(N)c2C(=O)OC)nnc1-c1ccc(Cl)cc1`, for which the inhibition was 0.32%.

As for `Cc1ccc(NC(=O)c2ccc(CSc3ncnc4nc[nH]c34)cc2)c(C)c1`, the inhibition was 27.2%.

As for `O=C(c1ccc(F)cc1)c1c[nH]c(C(=O)NCc2cccnc2)c1`, the inhibition is 3.12%.

`COc1ccc2[nH]cc(/C=C(/C#N)S(=O)(=O)c3ccccc3)c2c1`: the inhibition is 0.68%.

On to `O=C(Nc1ccc2c(c1)OCCO2)C(c1ccc(F)cc1)N1CCCCC1` (stereo not drawn), for which the inhibition was 1.96%.

As for `COc1ccccc1NS(=O)(=O)N(C)C`, the inhibition was -7.41%.

As for `CCC(C)NC(=O)CCCc1ccccc1` (stereo not drawn), the inhibition is 3.26%.

With `CNC(=O)CSc1nnc(CCc2ccccc2)n1-c1ccccc1`, the inhibition was -5.54%.

As to `Cc1cccc(S(=O)(=O)CC(=O)Nc2nc(-c3ccccc3)cs2)c1`, the inhibition was -1.62%.

For `O=C(Nc1ccc2c(c1)CCC2)c1cccc(S(=O)(=O)N2CCN(c3ccc(F)cc3)CC2)c1`, the inhibition is -5.86%.

Turning to `CN(C)/C=C/C(=O)c1ccccc1F`, the inhibition was -7.63%.

`O=C(CSCc1ccc([N+](=O)[O-])cc1)Nc1cccc(C(=O)Nc2ccccc2C(=O)O)c1`: the inhibition was -6%.

Turning to `CSc1nc(C)nc2c1c(=O)n(C)c(=O)n2C`, the inhibition is 68.3% (active).

In the case of `C/C(=N/NC(=O)c1ccc(NC(=O)c2ccc(F)cc2)cc1)c1ccccc1`, the inhibition was -9.91%.

Regarding `COc1ccc(-n2cnc3cc(NCc4ccco4)ccc32)cc1`, the inhibition is -1.91%.

`FC(F)(F)c1cc(C(F)(F)F)c2ccc(N3CCN(c4ccccc4)CC3)nc2n1`: the inhibition was -4.18%.

Consider `Cc1ccc(Cc2cnc(NC(=O)/C(C#N)=C/c3ccc(-c4cccc([N+](=O)[O-])c4)o3)s2)cc1`, for which the inhibition was -5.56%.

On to `CN1CCN(c2cc(=O)n(-c3ccc(Cl)cc3)c(=O)[nH]2)CC1`, for which the inhibition was 67.4% (active).

For the molecule `Cc1ccc(C(=O)N/C(=C/C=C/c2ccccc2)C(=O)NCc2ccco2)cc1`, the inhibition is -5.76%.

As for `Cc1nn(C)c(Oc2ccccc2)c1[N+](=O)[O-]`, the inhibition was -6.21%.

As for `Cc1ccc(S(=O)(=O)NCC(=O)N2CCN(c3ccccn3)CC2)cc1`, the inhibition is -12%.

Take `Cc1ccnc(N2C(=O)c3ccccc3C2Nc2ccc3c(c2)OCCO3)c1` (stereo not drawn): the inhibition is 75.7% (active).

As for `CC1CN(c2cc(=O)n(Cc3ccc(F)cc3)c(=O)[nH]2)CC(C)O1` (stereo not drawn), the inhibition was 70.7% (active).

In the case of `CC1Cc2ccccc2N1C(=O)c1cc2sccc2n1Cc1ccccc1` (stereo not drawn), the inhibition is -10.7%.

As to `Cc1c(Nc2nc3ccccc3nc2NS(=O)(=O)c2cccs2)c(=O)n(-c2ccccc2)n1C`, the inhibition is -2.91%.

Turning to `COc1ccc(C(C#N)N2N=C(C)CC2(C)C)cc1` (stereo not drawn), the inhibition was -2.1%.

With `CCOC(=O)c1c(C)oc2cc(Br)c(OCC(N)=O)cc12`, the inhibition was -3.79%.

As to `CCCC(C(=O)n1nc(C)cc1C)C(NS(=O)(=O)c1ccc(C)cc1)c1ccccc1` (stereo not drawn), the inhibition is -12%.

For the molecule `CCCc1nc(NCc2ccc3c(c2)OCO3)c2nnn(Cc3ccccc3Cl)c2n1`, the inhibition is -9.3%.

With `O=C(Nc1ccccc1Cl)O/N=C(/c1ccccc1)c1ccccn1`, the inhibition is -2.38%.

For `Cc1oc2nc(SCC(=O)NCc3cccnc3)nc(N)c2c1C`, the inhibition was 5.49%.
